Screens deposited in PubChem by National Center for Advancing Translational Sciences (NCATS).
Rows were chosen to be rich in hits. Some 6.1% of all compounds tested hit in one or more screens of this group.
D1 agonist: Allosteric Agonists of the Human D1 Dopamine Receptor: qHTS; hit rate 1% among 360,000; activation, % at 2 µM; HEK293 T-REx D1 cells, calcium flux, agonist mode; AID 504660, 2011; in the data active means activation above about 30%; further: 0% is about no effect
Target sequence (P21728 whole entry, looked up): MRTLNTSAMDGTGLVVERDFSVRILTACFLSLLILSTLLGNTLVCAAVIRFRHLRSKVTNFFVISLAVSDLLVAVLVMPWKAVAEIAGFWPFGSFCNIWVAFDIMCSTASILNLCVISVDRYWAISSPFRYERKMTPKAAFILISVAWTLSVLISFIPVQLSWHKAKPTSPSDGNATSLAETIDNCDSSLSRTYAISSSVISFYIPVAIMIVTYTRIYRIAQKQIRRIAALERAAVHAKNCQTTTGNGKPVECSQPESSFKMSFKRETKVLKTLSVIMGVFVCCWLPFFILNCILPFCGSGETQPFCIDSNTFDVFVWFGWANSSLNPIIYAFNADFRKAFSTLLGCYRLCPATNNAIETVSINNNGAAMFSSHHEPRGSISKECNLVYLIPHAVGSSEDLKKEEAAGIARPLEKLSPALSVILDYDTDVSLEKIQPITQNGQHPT
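Tetracycline-induced HEK293 TREx D1 cells, force-coupled to calcium signalling, were dye-loaded with a no-wash calcium kit. Compound was pin-added after a 10 s baseline. Fluorescence was read kinetically at 1 cycle/s for 180 s, with calcium rises flagged as agonism.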
D3 antag: qHTS of D3 Dopamine Receptor Antagonist: qHTS. D(3) dopamine receptor (Homo sapiens), P35462. D3R cells, DiscoveRx beta-arrestin luminescence, antagonist mode; active compounds read low. max response, negative = inhibition, %. hit rate 2.5% among 360,000. AID 652054, 2013; in the data active means max response below about -50%; inconclusive means no clear call, values can overlap the other calls; further: on the % scale 0 is the no-effect control and ±100 the full control effect
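Cells plated overnight at 1500 cells/well, then exposed to library compounds with dopamine controls for 90 minutes at 37 degrees C. DiscoveRx reagent added for 30–60 minutes at room temperature; luminescence read, quantitative HTS format.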
D1 antag: Antagonist of Human D 1 Dopamine Receptor: qHTS | D(1A) dopamine receptor (Homo sapiens), P21728 | HEK293 TREx D1 cells, calcium flux, dopamine EC80; active compounds read low | activity change, negative = inhibition, % at 10 µM | hit rate 3.2% among 360,000; in the data active means activity change below about -30%; further: on the % scale 0 is the no-effect control and ±100 the full control effect
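Kinetic fluorescence of a calcium dye serves as the read-out. D1-expressing Hek293 Trex cells, induced overnight at 30 C, are exposed to compound for 180 s before an EC80 dopamine addition, then read 180 s further.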
DRD3 agonist: qHTS of D3 Dopamine Receptor Agonist: qHTS; D(3) dopamine receptor (Homo sapiens), P35462; D3R DiscoveRx beta-arrestin cells, luminescence, 90 min; max activation, %; hit rate 0.58% among 410,000; in the data active means max activation above about 30%; further: 0% is about no effect
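Cells at 1500/well, incubated overnight, then treated with pinned compounds (dopamine as control) for 90 min at 37 degrees C. DiscoveRx reagent added for 30 - 60 minutes at room temperature; luminescence read.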
D1 PAM: Potentiators of Human D1 Dopamine Receptor: qHTS | D(1A) dopamine receptor (Homo sapiens), P21728 | HEK293 TREx D1 cells, calcium flux, dopamine EC20 potentiation | potentiation, % at 10 µM | hit rate 0.036% among 360,000; in the data active means potentiation above about 30%; further: 0% is about no effect
* hit, by the source's call; ? = inconclusive; nt = no result given; ! = a repeat was not active.

SMILES	D1 agonist	D3 antag	D1 antag	DRD3 agonist	D1 PAM
Cc1ccc(C)c(NC(=O)N2CCc3cc(S(=O)(=O)N4CCC(C)CC4)ccc32)c1	5	nt	-12	-15	-1
Oc1cccc(-c2c3nc(c(-c4cccc(O)c4)c4ccc([nH]4)c(-c4cccc(O)c4)c4nc(c(-c5cccc(O)c5)c5ccc2[nH]5)CC4)C=C3)c1	nt	nt	nt	-11	nt
O=C(CSc1nc(-c2ccccc2)nc2c1Cc1ccccc1O2)N1CCCCC1	5	nt	0	2	2
COC(=O)C1(C(=O)OC)c2ccccc2CN(S(=O)(=O)c2ccc(C)cc2)C1CC(C)=O (centres undefined)	nt	3	nt	2	nt
CC(=O)Nc1c(I)c(C(=O)N[C@H]2C(O)O[C@H](CO)[C@@H](O)[C@@H]2O)c(I)c(N(C)C(C)=O)c1I (some centres undefined)	-2	6	2	14	-3
COc1ccc(CCNC(=O)C2CCN(Cc3nc(-c4ccccc4C)oc3C)CC2)cc1OC	37*	?	-40*	-35	-6
CC(=O)c1ccc2c(c1)N(Cc1ccc3ccccc3c1)C(=O)C(C)S2 (centres undefined)	nt	-75*	nt	-6	nt
Nc1nonc1OCCN1CCN(c2ccc([N+](=O)[O-])c3cccnc23)CC1	6	-5	-8	-8	-4
COC(=O)C1=NN(C(=O)c2ccc(Br)cc2)C(O)(C(C)(C)C)C1 (centres undefined)	32*	-25	-5	-11	1
O=C(CCCn1c(=O)c2ccccc2n(Cc2cccc(Cl)c2)c1=O)NCCc1ccc(Cl)cc1	9	nt	7	-8	-1
Cc1ccn2c(Nc3ccc4c(c3)OCCO4)c(-c3ccccc3O)nc2c1	0	nt	0	-6	0
COc1cccc(NC(=O)NCCCN2CCN(c3ccc(F)cc3)CC2)c1	4	-56*	28	-30	-10
CN1CCC(N(C)S(=O)(=O)c2ccc(NC(=O)c3ccc(S(=O)(=O)N(C)C)cc3)cc2)CC1	nt	5	nt	-12	nt
CCN(C(=O)Cn1c(=O)oc2cc(S(=O)(=O)N3CCCC3)ccc21)c1cccc(C)c1	0	nt	2	-9	-2
COc1ccc(/C=C/C(=O)Nc2nc3n(n2)C(c2ccccc2)C=C(c2ccc(Cl)cc2)N3)cc1 (centres undefined)	9	nt	5	-19	-2
O=C(c1ccc(Cl)cc1)C1CCN(Cc2ccccc2)CC1	2	-114*	-1	-19	-11
O=C(c1ccccc1)c1ccccc1C(=O)N1CCOCC1	2	14	7	3	-4
Cc1cccc(NC(=O)c2ccc3nc(CCc4ccccc4)oc3c2)c1C	21	nt	-13	-10	-2
O=C(NC(c1ccc(-c2ccccc2)cc1)c1cnccn1)C1CCN(CCCOc2ccccc2)CC1 (centres undefined)	nt	-73*	nt	-15	nt
Cn1c(CCN2CCN(c3ccccn3)CC2)nc2cc(NS(=O)(=O)c3ccccc3)ccc21	7	-16	-32*	23	-13
CCCCOc1ccccc1N1CCN(CCCN2C(=O)C3CCCN3C2=O)CC1 (centres undefined)	0	-87*	5	-17	-7
CCCC(=O)Nc1ccc(C(=O)COC(=O)c2cc(C)oc2C)cc1	6	-1	-1	-1	0
O=C(/C=C/c1ccccc1)NC(=S)Nc1ccc(CN2CCOCC2)cc1	7	-57*	-13	-17	-9
Cc1nc(N2CCN(Cc3ccccc3)CC2)nc2c1C(=O)CC(c1ccco1)C2 (centres undefined)	1	-53*	-32*	-53	-3
CC1=NN(C(=O)c2ccc(Br)cc2)C(O)(C(F)(F)OC(F)(F)F)C1 (centres undefined)	5	4	-14	7	1
SMILES	D1 agonist	D3 antag	D1 antag	DRD3 agonist	D1 PAM
Cc1cccc(NC(=S)NNC(=O)c2cccc([N+](=O)[O-])c2)c1	0	-3	-8	-8	-2
O=C(NC1CCN(c2ncccn2)CC1)c1cccc(F)c1	3	4	-22	0	-2
Cc1nn(CCCC(=O)NCCc2ccc(Cl)cc2)c(=O)c2nn(-c3ccccc3)c(C)c12	-1	12	-33*!	-1	-3
Cc1ccc(C)c(CN2C(=O)c3ccccc3S(=O)(=O)c3ccc(C(=O)Nc4cc(F)ccc4F)cc32)c1	2	nt	-6	2	-1
CCOC(=O)C1CCN(S(=O)(=O)c2cc(-c3onc(C)c3C)ccc2C)CC1	2	nt	-36*	-2	-4
CN(C)C1(CN=Cc2cc(Cl)cc([N+](=O)[O-])c2O)CCCCC1	3	-68*	4	-7	-5
COc1ccc(NC(=O)NCCn2nnc3cc(S(=O)(=O)N(C)C)ccc32)cc1	-1	nt	-10	3	0
CC(=O)c1ccc(NC(=O)c2cccc(N3C(=O)c4ccccc4C3=O)c2)cc1	2	0	-31*	-6	0
O=C(CSc1n[nH]c(-c2ccccn2)n1)Nc1ccccc1	2	4	-11	0	-8
CC(C)C(=O)Nc1cccc(-c2csc(-c3ccccc3)n2)c1	1	5	22	2	-16
CCOC(=O)c1[nH]c2ccc(OCC)cc2c1NC(=O)CN1CCCC(C)C1 (centres undefined)	3	19	-36*	0	-6
COc1ccc(NC(=O)N2CCC(C(=O)c3ccc(F)cc3)CC2)cc1	1	10	-6	16	-2
CSc1nsc(NC(=O)Cc2ccccc2)n1	9	7	-19	1	0
Cc1cc(C)nc(NC2=NCC(=O)N2c2cc(Cl)cc(Cl)c2)n1	6	-4	6	-2	-5
CCN(C(=O)c1cnc2ccc(C)cn2c1=O)c1ccccc1	0	nt	9	-4	-1
C=C1[C@H](CO)[C@@H](O)C[C@@H]1n1cnc2c(=O)[nH]c(N)nc21	nt	nt	nt	-11	nt
COc1ccc(CNC(=O)CN(C)Cc2ccccc2F)cc1OC	2	0	-36*	10	0
COc1cccc(-c2ccc3c(N)c(C(=O)Nc4ccc(C)c(F)c4)sc3n2)c1	15	nt	-14	7	-2
CC1(C(=O)NS(=O)(=O)c2ccc(Cl)cc2)CCN1C(=O)Cc1cccs1 (centres undefined)	nt	18	nt	6	nt
Fc1ccc(-c2nc3cnccn3c2NC2CCCC2)cc1	1	3	-36*	3	-2
CCOC(=O)c1c(NC(C)=O)sc2c1CCC(C=O)=C2Sc1ccccc1	1	-58*	12	-29	-3
COc1ccc(-c2nc(SCC(=O)N3CCC(C)CC3)n[nH]2)cc1	-2	nt	2	0	0
OCCCCNCc1ccc(OCc2ccc(Cl)cc2)cc1	26	-18	-51*	-14	-5
CCCCSCCCNC(=O)c1ccc2c(c1)N(CC)C(=O)c1ccccc1S2=O (centres undefined)	8	0	-5	-2	-9
COc1cccc(-n2c(CN3CCN(c4ccccc4)CC3)nc3ccc([N+](=O)[O-])cc3c2=O)c1	0	-2	-8	-10	13
